From PubChem BioAssay AID2129 (The Scripps Research Institute Molecular Screening Center, 2009)
The campaign covered roughly 320,000 compounds. About 2,200 (0.69%) were called active.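 How the source made its calls: active means inhibition above the mean of all tested compounds plus 3 SD, cutoff set per campaign (cut at about 30% in these data); inactive means the rest.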 The entries come from a sample that favours actives as a whole.

Target: Bcl-2-like protein 1 (Homo sapiens) (UniProt Q07817)
Assay: inhibitors of human Bcl-xL, primary screen, biochemical, fluorescence polarization, HTS (AID 2129);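 further: 0% = DMSO wells and 100% = unlabeled Bim-BH3 peptide competitor; inhibitors lower millipolarization by displacing the labeled peptide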
Settings: GST-Bcl-xL / FITC-Bim BH3 peptide fluorescence polarization; at 10.9 µM; stronger effect = higher value

Sequence of Bcl-2-like protein 1 (Homo sapiens) (Q07817 whole entry, looked up): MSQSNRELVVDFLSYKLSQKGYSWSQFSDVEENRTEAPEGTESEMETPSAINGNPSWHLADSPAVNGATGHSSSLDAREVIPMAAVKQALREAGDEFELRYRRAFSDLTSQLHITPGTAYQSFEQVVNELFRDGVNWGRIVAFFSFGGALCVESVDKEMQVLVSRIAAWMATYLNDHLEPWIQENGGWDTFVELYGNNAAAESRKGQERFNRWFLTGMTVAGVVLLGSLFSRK

Structure (SMILES)	inhibition
CC(NC(=O)CSc1nc2c(cc1C#N)CN(C)CC2)c1ccccc1 (centres undefined)	36.7% (active)
COc1ccc(Nc2ccc([N+](=O)[O-])cn2)cn1	47.6% (active)
CC1(C)c2[nH]c3ccccc3c2C[C@H]2C(=O)N(N)CC(=O)N21	1.69% (inactive)
Cc1ccnc(NC(=O)C2CCN(S(=O)(=O)c3c(C)c(C)cc(C)c3C)CC2)c1	-0.18% (inactive)
Cn1sc(=O)c2cc(S(=O)(=O)NC3CC3)ccc21	2.2% (inactive)
O=c1[nH]c2ccccc2n2c(-c3ccccc3)nnc12	43% (active)
O=C(Nc1ccccc1N1CCCC1)c1ccc(F)c(S(=O)(=O)N2CCOCC2)c1	1.14% (inactive)
Cc1nc2cc(NC(=O)NCc3ccccc3)ccc2o1	-3.22% (inactive)
COc1ccc(NS(=O)(=O)c2ccc(F)cc2F)cn1	3.96% (inactive)
COc1ccccc1Cn1c(CO)nc2ccccc21	0.35% (inactive)
CNc1nc(-c2ccccc2)cc(-c2ccccc2)n1	2.12% (inactive)
COc1cc(/C=C2\CCCc3c2nc2ccccc2c3C(=O)O)cc(Cl)c1O	9.54% (inactive)
Cc1c(CN2CCCCC2)c(O)n(CCO)c(=O)c1C#N	21.4% (inactive)
CN1C(C)(C)CC(NC(=O)CCC(=O)NC2CC(C)(C)N(C)C(C)(C)C2)CC1(C)C	2.66% (inactive)
CN(C)/C=C1/Nc2ccccc2C1=O	18.7% (inactive)
Cc1nn(C(=O)c2ccoc2C)c(N)c1-c1ccccc1	173% (active)
Cc1ccc2nc(COc3ccc(N(C)S(=O)(=O)c4ccccc4)cc3)cc(=O)n2c1	36.5% (active)
CCOc1ccc2nc(N3CCCN(C(=O)Nc4ccccc4C)CC3)c(C#N)cc2c1	46.6% (active)
COc1ccc(Nc2cc(Cl)ccc2C(=O)O)cn1	50.8% (active)
Oc1ccc2ccccc2c1N=Nc1nccs1	54.3% (active)
COc1cccc(NC(=S)N(CCc2c(C)[nH]c3ccccc23)Cc2ccco2)c1	-0.26% (inactive)
COc1cccc(C2Nc3cccc4cccc(c34)N2)c1	20.6% (inactive)
O=C(C1CCN(S(=O)(=O)c2ccc(Br)s2)CC1)N1CCN(C2CCCCC2)CC1	3.57% (inactive)
CCOc1ccc(C2C3=C(CCCC3=O)N(CC(=O)O)C3=C2C(=O)CCC3)cc1	6.72% (inactive)

Structure (SMILES)	inhibition
COc1ccccc1N1CC(C(=O)NCCN2C(=O)S/C(=C\c3cccnc3)C2=O)CC1=O (centres undefined)	9.93% (inactive)
O=C(NCCCc1ccccc1)C(=O)c1c[nH]c2ccccc12	4.6% (inactive)
Cc1ccc(C(=O)N2CCCC2)c(F)c1F	8.05% (inactive)
O=C(NCc1cc(C(F)(F)F)cc(C(F)(F)F)c1)C1CC(c2cccc(F)c2)=NO1 (centres undefined)	1.88% (inactive)
NNC(=O)c1oc2nc(-c3ccccc3)cc(-c3ccco3)c2c1N	-35.7% (inactive)
Cc1ccc(NC2CCCN(C(=O)CCC3(C)CC3)C2)cc1C (centres undefined)	4.16% (inactive)
O=C(COC(=O)c1ccccc1C(=O)N1CCN(c2ccccc2)CC1)NCc1ccccc1	56.5% (active)
O=C(N/N=C\c1cc(Br)c(Br)o1)C1COc2ccccc2O1 (centres undefined)	8.03% (inactive)
CCOC(=O)c1c(C)n(C)c2ccc(OC)c(NC(=O)CN3CCC4(CC3)OCCO4)c12	-7.5% (inactive)
COc1cccc2cc(S(=O)(=O)c3ccc(C)cc3)/c(=N/NS(=O)(=O)c3ccc(C)cc3)oc12	5.22% (inactive)
Cc1ccc(CNC(=O)CC(NC(=O)c2ccccc2)c2ccccc2)cc1 (centres undefined)	-7.73% (inactive)
CC1CCN(Cc2nc3c(c(=O)n(C)c(=O)n3C)n2CCc2ccccc2)CC1	-4.09% (inactive)
CCC1(C)Cc2c(sc3nc(SC)[nH]c(=O)c23)CO1 (centres undefined)	0.11% (inactive)
O=[N+]([O-])c1c(NCCO)cc(Sc2nc3ccccc3s2)c2nonc12	38.8% (active)
Oc1ccc(C2Nc3cccc4cccc(c34)N2)cc1	15.2% (inactive)
CCOCC(=O)NCc1ccc2c(c1)cc(C)n2C	19.5% (inactive)
O=C(COC(=O)/C=C/c1nc2ccccc2s1)Nc1ccccc1Oc1ccccc1	-1.24% (inactive)
CCOC(=O)c1ccccc1CN1C(=O)c2ccccc2S1(=O)=O	4.12% (inactive)
[O-][n+]1c2c(nn1-c1ccc(Cl)c(Cl)c1)-c1nonc1CC2	-0.16% (inactive)
CCCn1c(C2CCCN2c2nc(-c3ccc(C)cc3)cs2)nc2cc(Cl)c(N3CCCCC3)cc21 (centres undefined)	76.7% (active)
CCOC(=O)N1CCN(CC(=O)n2c(C)c(C)c3ccccc32)CC1	9.52% (inactive)
Cc1ccc(CSCC(=O)N(C)CC(=O)Nc2ccc(C)cc2)cc1	1.73% (inactive)
CC(C)CN(C(=O)CSc1ncnc2sccc12)C1CCS(=O)(=O)C1 (centres undefined)	0.66% (inactive)
CC(=O)Nc1ccc(NC(=O)CSC2=NS(=O)(=O)c3ccccc3N2)cc1	1.27% (inactive)

Structure (SMILES)	inhibition
Cc1[nH]c2ccccc2c1CCN(Cc1cccs1)C(=S)NC(C)(C)C	3.98% (inactive)
CC(=O)c1cnn(-c2cc(Oc3ccc(F)cc3)ncn2)c1C	2.24% (inactive)
CCN(c1ccccc1)S(=O)(=O)c1ccc(OCC(=O)N2CCCC2)cc1	3.8% (inactive)
O=c1ccc2c(-c3ccccc3S(=O)(=O)O)c3ccc(O)c(O)c3oc-2c1O	92.5% (active)
CCOc1ccc(N2C(=O)Nc3ccccc3C2(O)C(=O)NCc2ccco2)cc1 (centres undefined)	2.5% (inactive)
Cc1cc([N+](=O)[O-])ccc1NCc1cccc([N+](=O)[O-])c1	3.28% (inactive)
NC(=O)c1ccc(Nc2ccc3c(c2)CCC3)c([N+](=O)[O-])c1	2.16% (inactive)
COC(=O)CCCC1=CC2=CC(=O)C(C)(OC(=O)c3cccs3)C(=O)C2=CN1CC1CC1 (centres undefined)	13.4% (inactive)
CCN1C(=O)[C@@H]2[C@@H](c3ccc(-c4ccc(OC)cc4)c(OC)c3)N3CCC[C@@]3(C(=O)OC)[C@@H]2C1=O	4.65% (inactive)
CC1=C(C(=O)N(C)C)C(c2ccccc2OC(F)F)NC(=O)N1 (centres undefined)	3.23% (inactive)
CC(C)(C)OC(=O)NCCCC1=CC2=CC(=O)C(C)(OC(=O)c3ccco3)C(=O)C2=CO1 (centres undefined)	62.9% (active)
CCCn1c(C2CCCN2c2nc(-c3ccc(OC)cc3)cs2)nc2ccccc21 (centres undefined)	7.05% (inactive)
C/C(Cl)=C\Cn1c(Nc2cccc(C)c2)nc2c1c(=O)n(C)c(=O)n2C	3.4% (inactive)
COCCNC(=O)Nc1ccc2nc(-c3ccco3)c(-c3ccco3)nc2c1	120% (active)
COc1c(O)ccc2c1CN1CCc3cc4c(cc3C1C2)OCO4 (centres undefined)	33.7% (active)
Cc1cccc(Nc2nc(NCCO)nc(N3CCCC3)n2)c1	-0.55% (inactive)
O=C(Cn1cc(C(F)(F)F)ccc1=O)N/N=C/c1ccc(Cl)cc1Cl	4.51% (inactive)
O=C(COC(=O)c1ccco1)NCc1ccc(Cl)cc1	3.7% (inactive)
COCCNc1nc2nonc2nc1N1CCCC1c1nccs1 (centres undefined)	31.5% (active)
O=C(NCc1ccncc1)C1CCCN(S(=O)(=O)c2ccc(Br)cc2)C1 (centres undefined)	9.21% (inactive)
CC(=O)CC[C@@H](C)O[C@@H]1OC(C)[C@H](O)CC1O (some centres undefined)	1.11% (inactive)
Cc1ccc(C2(c3ccc(C)cc3)NC(=O)N(Cc3c(C)noc3C)C2=O)cc1	6.73% (inactive)
Clc1cc(NC2CCCCC2)ncn1	6.31% (inactive)
Cc1ccc(NC(=O)CSCC(=O)N2CCOCC2)cc1	1.4% (inactive)

Structure (SMILES)	inhibition
O=C1N[C@@H](Cc2ccccc2)C(=O)N2[C@H]1C[C@]1(Br)c3ccccc3N(S(=O)(=O)c3ccccc3)[C@H]21	10.4% (inactive)
COc1ccc(NC(=O)CN(C)C(=O)c2cc(-c3ccc(C)o3)nc3ccccc23)cc1	1.46% (inactive)
CC1CC(c2ccccc2)n2nc(NC(=O)c3cccs3)nc2N1 (centres undefined)	3.43% (inactive)
COC(=O)c1cccc(N2C(=O)C3C4C=CC(CC4)C3C2=O)c1 (centres undefined)	2.84% (inactive)
COC(=O)C1CCN(C(=O)c2cc(=O)[nH]c3ccccc23)CC1	1.35% (inactive)
NC(=O)c1nsc(C(=O)N(CC(=O)NCc2ccc(F)cc2)Cc2ccco2)c1N	1.4% (inactive)
O=c1cc(CO)oc(C(Nc2cccc([N+](=O)[O-])c2)c2ccccn2)c1O (centres undefined)	13.9% (inactive)
COc1cc(C(=O)N2C(=O)c3cccc(N)c3C2=O)cc(OC)c1OC	11.8% (inactive)
CCc1nnc(SCc2cccc(F)c2)nc1CC	1.39% (inactive)
O=C(CC1N=C2c3ccccc3N=C(SCc3ccccc3Cl)N2C1=O)NCc1ccco1 (centres undefined)	15% (inactive)
O=C(CSc1n[nH]c(-c2cccnc2)n1)Nc1ccc(Cl)cc1	2.31% (inactive)
C=CCNc1nnc(C)c2ccccc12	1.09% (inactive)
O=C(NC(=S)Nc1ccc(Cl)c(C(=O)O)c1)c1cncc(Br)c1	-0.3% (inactive)
CCCn1c(C(C)Nc2nc(-c3ccc(C)cc3)cs2)nc2cc(Cl)c(N3CCCCC3)cc21 (centres undefined)	4.98% (inactive)
CCOc1ccc(/C=N/OCC(=O)NCc2cccs2)cc1	2.85% (inactive)
CC(C)c1ccc(NC(=S)NNc2ccc(Cl)c(C(=O)O)c2)cc1	115% (active)
COc1ccc2[nH]c(C)c(CCN(Cc3cccs3)C(=S)Nc3ccccc3OC)c2c1	59.5% (active)
CCn1c(SCC(=O)NC2=NCCS2)nnc1C(C)NC(=O)c1ccccc1F (centres undefined)	-1.19% (inactive)
Cc1ccc(S(=O)(=O)N(C)C)cc1NC(=O)c1n[nH]c(=O)c2ccccc12	-2.28% (inactive)
O=C(O)CCn1c(Cc2ccccc2)nc2ccccc21	1.07% (inactive)
CCOC(=O)c1oc2c(CN3CCN(CCO)CC3)c(O)c(CC)cc2c(=O)c1-c1nc2ccccc2s1	4.57% (inactive)
O=c1[nH]c(-c2ccccc2)c(-c2ccccc2)[nH]1	1.54% (inactive)
